# Results published in PubChem BioAssay.
# Calls of active or inactive are those of the source. How the calls were made is not given here.
# Assay: Brca1-Bard1 BiLC signal decrease – luminescence, single concentration, counter-screen for Mdm2/MdmX interaction inhibitor project, confirmation (AID 504668)
# Conditions: Brca1/Bard1 bimolecular luciferase complementation counterscreen, at 8 µM, active compounds read high
row,SMILES,inhibition
1,CC(=O)Nc1nc(C)c(-c2csc(Nc3ccc(S(N)(=O)=O)cc3)n2)s1,31.7% (active)
2,COc1ccccc1C(NC(C)=O)c1cc(Cl)c2cccnc2c1O (centres undefined),31.2% (active)
3,CCc1ccc2c(c1)C1(NN=C(c3cccc4ccccc34)S1)C(=O)N2 (centres undefined),30% (active)
4,O=C(NC(Cc1c[nH]c2ccccc12)C(=O)Nc1ccc(F)c([N+](=O)[O-])c1)c1cccs1 (centres undefined),24.8% (active)
5,CCOc1ccc(-c2nnc(SCC(=O)Nc3ccc4c(c3)c3ccccc3n4CC)n2N)cc1,23.1% (active)
6,CC(C)[C@H](NC(=O)c1ccccc1Cl)C(=O)Nc1nc(-c2ccccn2)cs1,35.6% (active)
7,COc1ccc(C(=O)C/C(=C\C(=O)c2ccc(C)cc2)c2ccccc2)cc1,24.3% (active)
8,Cc1nc(NC2=NCN(CCCN3CCOCC3)CN2)nc2c(C)cccc12,25.4% (active)
9,O=C1[C@H]2[C@@H](c3ccc(F)cc3)N3C(=O)N(c4ccc(Br)cc4)C(=O)[C@@]3(Cc3ccccc3)[C@H]2C(=O)N1C1CCCCC1,26.6% (active)
10,Cc1ccc2cc(CN(CC3CCCO3)C(=S)Nc3ccccc3)c(=O)[nH]c2c1C (centres undefined),35.3% (active)
11,CCCOc1ccc(/C=N/Nc2cc(N3CCOCC3)ncn2)c(O)c1,23.7% (active)
12,CC(=O)NC(c1ccco1)c1ccc2cccnc2c1O (centres undefined),27.7% (active)
13,Cc1csc2nc(O)c(C(=O)NC3CCCCC3)c(=O)n12,35% (active)
14,O=C(NNC(=O)c1ccccc1OCc1ccc(F)cc1)c1ccccc1O,31.1% (active)
15,CCc1ccc(NC(=O)[C@H](Cc2c[nH]c3ccccc23)NC(=O)[C@@H]2Cc3ccccc3CN2)cc1,24.1% (active)
16,Cn1nnnc1Sc1ncnc2scc(-c3cccc(S(C)(=O)=O)c3)c12,27.4% (active)
17,N=c1c(S(=O)(=O)c2ccc(Cl)cc2)cc2c(=O)n3ccccc3nc2n1CCc1ccccc1,24.9% (active)
18,Cc1cccc(NC(=O)[C@H](Cc2c[nH]c3ccccc23)NC(=O)[C@@H]2Cc3ccccc3CN2)c1,26.6% (active)
19,COc1ccc2[nH]c(C(=O)N/N=C/c3ccc(O)cc3O)cc2c1,31.2% (active)
20,CC[C@]1(C(=O)OC)[C@H]2C(=O)N(Cc3ccccc3)C(=O)[C@H]2[C@H]2CN=C(SCc3ccccc3)N21,35.8% (active)

row,SMILES,inhibition
1,Cc1nnc(-c2ccccc2)c(=O)n1/N=C/c1c(O)ccc2ccccc12,30.7% (active)
2,CCn1c(-c2ccc(C)cc2)nn(CC(=O)NCCc2ccccc2)c1=S,31.4% (active)
3,CCOC(=O)/C(=C\c1cccc(O)c1)c1nc2sc(C)c(C)c2c(=O)[nH]1,27% (active)
4,COc1ccc2c(C(=O)CCl)c[nH]c2c1,24.1% (active)
5,Cc1ccc(NC(=O)c2ccccc2NS(=O)(=O)c2ccc(Cl)s2)cc1,28.9% (active)
6,O=C(NNC(=O)c1ccccc1OCc1ccccc1)c1ccccc1O,34.8% (active)
7,Cc1ccccc1-c1cc(C(=O)Nc2sc(C(=O)OC(C)C)c(C)c2C#N)c2ccccc2n1,23.7% (active)
8,CCOc1cc(NC(=O)c2ccco2)c(OCC)cc1NC(=O)COc1ccccc1C,33.4% (active)
9,O=C(Nc1nc(-c2ccccn2)cs1)c1ccc(F)c(S(=O)(=O)N2CCOCC2)c1,25.6% (active)
10,COc1ccc(N=Nc2ccc(O)c3ncccc23)cc1,31.7% (active)
11,CC#CC[N+](C)(C)CCCCCCCCCCCC,29.6% (active)
12,COc1cc(NS(=O)(=O)c2ccc(N/C=C(\C#N)c3nc4cc(Cl)ccc4o3)cc2)nc(OC)n1,35.2% (active)
13,CCN(CC)C(=O)CN1C(=O)/C(=C/c2ccccc2)SC1=S,27.6% (active)
14,Cn1c(C(=O)NCc2cccs2)cc2oc3ccccc3c21,27.7% (active)
15,Cc1ccc(-c2cnc(C3CC3)o2)cc1S(=O)(=O)Nc1ccccc1,33.6% (active)
16,C=C(C(=O)c1ccccc1)C(C)CC(=O)c1ccccc1 (centres undefined),32.4% (active)
17,COc1ccc(/C=C2/SC(=S)N(CCCC(=O)Nc3cccc(O)c3)C2=O)cc1,28.6% (active)
18,CCOC(=O)c1cnc(-n2nc(C)cc2C)nc1NC1CCCCC1,30.1% (active)
19,Cc1ccc(NC(=O)c2ccccc2NS(=O)(=O)c2ccc(F)cc2)cc1S(=O)(=O)N1CCCCC1,28.2% (active)
